The text below walks through data of PubChem BioAssay (Tox21).

“And” between values parts separate entries of the source, which are not always exact repeats. Equal entries are not always repeated. Results filed as inconclusive are left out. Where a call stands in place of a potency, no number is given. A structure can be active in one record and inactive in another. The source made the active and inactive calls. Calls come from the whole dose curve; as a rule, active = well fitted activation curve with a large enough effect in the repeat runs; inconclusive = weak or mixed curves; inactive = flat fitted curve, though single readings scatter.
Potency is the fitted concentration of half-maximal effect.

The nature of this assay: A CellTox Green Cytotoxicity Assay to monitor cytotoxicity in HepG2 cells - 16 hour (AID 1224876). Note: nearly all actives have a fitted effect of over 45% in size. The settings on record: CellTox Green fluorescence; series mostly up to 76.8 µM; cytotoxicity increase: at the top concentration. The method, boiled down: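 Nonlytic assay: viable cells exclude the dye, so fluorescence scales with cell death. HepG2 at 600 cells/well, compounds added after 5 h, signal read across 40 h.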
On to `CCCCN(CCCC)CCCC`, for which the Potency result is “inactive”.
On the same count and under the same terms, next, `CCOC(=O)NNc1nncc2ccccc12`: “inactive”; `C[Si](O[Si](C)(C)C)O[Si](C)(C)C`: “inactive”; `N[C@@H](Cc1cc(I)c(Oc2cc(I)c(O)c(I)c2)c(I)c1)C(=O)O`: “inactive”.
On the same count and under the same terms, next, `O=C(O)c1ccccc1C(c1ccc(O)cc1)c1ccc(O)cc1`: “inactive”.
Same read-out and setting: the same measure for `CCCCCCCCC/C=C/CC1CC(=O)OC1=O` (stereo not drawn): “inactive”; for `C#C[C@]1(O)CC[C@H]2[C@@H]3CCC4=CC(=O)CC[C@@H]4[C@H]3CC[C@@]21C`: “inactive”.
In the case of `CCCCCC(N)=O`, the Potency result is “inactive”.
For `O=C(O)c1ccc(C(=O)O)cc1`, the “cytotoxicity increase” value was 2.33% (inactive).
For `CC1CCC(C(C)C)C(O)C1` (stereo not drawn), the Potency entry was “inactive”.
Same read-out and setting: next, `CC1CCC2CC1C2(C)C` (stereo not drawn): “inactive”; `CSCCC=O`: “inactive”.
Consider `OCCOCCOCCO`, for which the Potency result is “inactive”.
As for `O=c1[nH]nnc2ccccc12`, the Potency result was “inactive”.
On the same count and under the same terms, the same measure for `CC(=O)CC(=O)Nc1ccccc1C`: “inactive”.
Regarding `CN(C)CCC(c1ccccc1)c1ccccn1` (stereo not drawn), the Potency entry was “inactive”.
Consider `CCCCCC/C(C=O)=C\c1ccccc1`, for which the “cytotoxicity increase” value is 6.13% (inactive).
Take `Nc1ccccc1[N+](=O)[O-]`: the Potency entry is “inactive”.
Still for that read-out and setting: next, `C=C(C)C(=O)O[C@H]1C[C@@H]2CC[C@@]1(C)C2(C)C`: “inactive”; `OCC(CO)(CBr)CBr`: “inactive”.
On the same count and under the same terms, next, `CC(=O)Nc1ccccc1`: “inactive”.
For `CCCCOC(=O)COc1ccc(Cl)cc1Cl`, the Potency entry was “inactive”.
On the same count and under the same terms, the same measure for `CCCCC(CC)COC(=O)CCCCC(=O)OCC(CC)CCCC` (stereo not drawn): “inactive”; for `C[C@H]1C[C@H]2[C@@H]3CCC4=CC(=O)C=C[C@]4(C)[C@@]3(F)[C@@H](O)C[C@]2(C)[C@@]1(O)C(=O)CO`: “inactive”; for `O=P(OC(CCl)CCl)(OC(CCl)CCl)OC(CCl)CCl`: “inactive”.
For `Cc1ccc(N(C)C)cc1`, the Potency entry is “inactive”.
On to `COc1ccc(NC(C)=O)cc1N`, for which the Potency entry was “inactive and 21.9 µM (active)”.
`C/C=C1/CC2C=CC1C2` (stereo not drawn): the Potency result is “inactive”.
The same measure, in the same setting: next, `C#CCN(C)Cc1ccccc1`: “inactive”; `C=C(C)C(=O)OCCOCCOCCOC(=O)C(=C)C`: “inactive”.
As for `CC(C)CC(=O)CC(C)C`, the Potency entry is “inactive”.
Still for that read-out and setting: next, `CCC(O)OCCCOC` (stereo not drawn): “inactive”; `OCc1cccnc1`: “inactive”.
On the same count and under the same terms, next, `CC1=CCC2CC1C2(C)C` (stereo not drawn): “inactive”; `O=C(O)c1ccc2c(c1)C(=O)OC2=O`: “inactive”.
The same measure, in the same setting: the same measure for `CCCCCOC(C)=O`: “inactive”; for `O=C=NCCCCCCN=C=O`: “inactive”; for `CCc1ccc(CCOc2ccc(CC3SC(=O)NC3=O)cc2)nc1` (stereo not drawn): “inactive”.
